Reference: PubChem BioAssay AID540336 (Broad Institute, 2011)
Out of some 330,000 compounds screened, about 520 (0.16%) were called active. This is one part of a sample in which actives are shown more often than they occur. Values without a mark were called inactive.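 The calls were made as follows: active = inhibition of at least 50% in every replicate; inconclusive = best replicate reaches 50% inhibition but some replicates fall short; inactive = the rest.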

Each molecule was assayed against Histone acetyltransferase RTT109 (Candida albicans (strain SC5314 / ATCC MYA-2876)) (UniProt Q5AAJ8) (assay: inhibitors of C. albicans Rtt109/Vps75 HAT, primary screen, biochemical, ThioGlo CoA-SH fluorescence, plate reader (AID 540336)). Conditions: purified Rtt109/Vps75, ThioGlo CoA-SH fluorescence, 4 h; at 34.9 µM; active compounds read high.
Chain of Histone acetyltransferase RTT109 (Candida albicans (strain SC5314 / ATCC MYA-2876)) (Q5AAJ8 whole entry, looked up): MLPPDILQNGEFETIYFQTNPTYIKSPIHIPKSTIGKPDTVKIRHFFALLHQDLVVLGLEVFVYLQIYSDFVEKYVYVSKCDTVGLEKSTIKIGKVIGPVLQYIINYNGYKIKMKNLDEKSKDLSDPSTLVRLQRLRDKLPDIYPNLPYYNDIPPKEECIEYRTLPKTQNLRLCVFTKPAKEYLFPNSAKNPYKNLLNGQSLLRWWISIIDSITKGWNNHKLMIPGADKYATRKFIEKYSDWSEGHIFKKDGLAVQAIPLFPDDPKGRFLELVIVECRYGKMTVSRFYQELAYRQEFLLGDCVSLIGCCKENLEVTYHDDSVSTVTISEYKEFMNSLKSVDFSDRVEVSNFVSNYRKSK

| SMILES | inhibition |
| --- | --- |
| CCC(C)(O)C(=O)OC1C(=O)OC2CC3C(C)=CC(=O)C(O)C3(C)C3C4(O)OCC23C1C(C)C4O (stereo not given) | 11.1% |
| CCCCCCCCCCCCn1ccc(=N)cc1 | 64.2% (active) |
| CC(=O)OC1C2(CC3N4C(=O)C5(CO)SSC4(CC31O)C(=O)N5C)OC(C)C(C)(C)C2=O (stereo not given) | -1.66% |
| O=C(c1ccccc1)C(O)(CN1CCCCC1)c1ccccc1 (stereo not given) | -0.455% |
| COC1C(O)C(C)OC(OC2CCC3(C=O)C(CCC4C3CCC3(C)C(C5=CC(=O)OC5)CCC43O)C2)C1O (stereo not given) | 9.01% |
